LDHA inh: inhibitors of human lactate dehydrogenase A; AID 1347041; activity change, % (values are at about 110 or 230 µM); 480,000 compounds, 0.15% hits; purified LDHA, NADH/diaphorase-resazurin fluorescence; stronger effect = lower value; P00338; in the data active means activity change below about -30%; inconclusive means mostly about -25% to -30%;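 further: plate controls were DMSO wells for no effect and wells without enzyme for full effect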
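Human LDH5 at 2 nM final in Tris HCl pH 7.4 with 0.06 mM NADH and 0.2 mM pyruvate, reacted 5 minutes at room temperature. Remaining NADH coupled via diaphorase/resazurin; resorufin fluorescence read at 0 and 20 minutes, normalized to enzyme-free and DMSO wells.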
DT40 TDP1 CPT: growth inhibition of DT40 Tdp1-/-;hTDP1 cells with camptothecin (screen for TDP1 inhibitors); chicken DT40 Tdp1-/-;hTDP1 cells + 20 nM CPT, ATP luminescence, 48 h; Potency, µM (titrated, usually from 46.2 µM), for the others: top-dose activity change, negative = growth inhibition, actives largely listed as inhibitors; 420,000 compounds, 12% hits; AID 686979; further: potency means the concentration at half of the fitted maximal effect; nearly all actives have a fitted effect of over 55% in size
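Cell growth measured by CellTiter-Glo luminescence after a minimum 48 h, 37 C compound exposure with 20 nM CPT in Tdp1-knockout DT40 cells stably expressing hTDP1, seeded 400/well; qHTS titration format.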
VP16 counter: Gal4-VP16 reporter inhibition counter-screen. Drosophila S2 Gal4-VP16 UAS-luciferase, luminescence, 20 h. Potency, µM (titrated, usually from 53.6 µM), without a hit: at the highest dose activity, negative = inhibition, usual class: inhibitors. 310,000 compounds, 3.5% hits. AID 2546;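 further: Gal4-VP16 expression switched on by copper sulfate through the metallothionein promoter; potency means the concentration at half of the fitted maximal effect; nearly all actives have a fitted effect of over 50% in size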
DT40 TDP1 no CPT: qHTS for Inhibitors of human tyrosyl-DNA phosphodiesterase 1 (TDP1): qHTS in cells in absence of CPT; DT40 Tdp1-/- hTDP1 cells, no CPT, ATP luminescence, 48 h; Potency, µM (series often up to 46.2 µM), without a hit: at the top dose activity change, negative = growth inhibition, hits mostly inhibitors; 420,000 compounds, 15% hits; AID 686978, 2013; further: potency means the concentration at half of the fitted maximal effect; nearly all actives have a fitted effect of over 55% in size
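DT40 Tdp1-/-;hTDP1 cells, no CPT (DMSO vehicle only), 400 cells/well; compounds pin-transferred; ≥48 hr, 37 °C; CellTiter-Glo 30 min RT dark, luminescence read.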
IL-1B inflam inh: blocks inflammasome-driven IL-1 beta release; THP-1 LPS/ATP IL-1B secretion, AlphaLISA, 16 h; stronger effect = lower value; activity change, % at 57.5 µM; 360,000 compounds, 4.7% hits; AID 743279; in the data active means activity change below about -50%; inconclusive means mostly about -30% to -49%
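Secreted IL-1B measured by AlphaLISA bead assay after 16 h compound exposure of THP-1 cells; compounds (final up to 57.5 uM) added 1 h before LPS (250 ng/mL) and ATP (1.25 mM) stimulation; lower signal means less secretion.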
RORgamma inh: blocks mouse ROR gamma transcriptional activity. Drosophila S2 Gal4-RORgamma UAS-luciferase reporter, 20 h. 310,000 compounds, 5.4% hits. Potency, µM (highest dose often 53.6 µM), inactives show at the highest dose activity change, negative = inhibition, usual class: inhibitors. AID 2551. P51450; further: potency means the concentration at half of the fitted maximal effect; nearly all actives have a fitted effect of over 60% in size
Target sequence (P51450 whole entry, looked up, the tested form may be a part): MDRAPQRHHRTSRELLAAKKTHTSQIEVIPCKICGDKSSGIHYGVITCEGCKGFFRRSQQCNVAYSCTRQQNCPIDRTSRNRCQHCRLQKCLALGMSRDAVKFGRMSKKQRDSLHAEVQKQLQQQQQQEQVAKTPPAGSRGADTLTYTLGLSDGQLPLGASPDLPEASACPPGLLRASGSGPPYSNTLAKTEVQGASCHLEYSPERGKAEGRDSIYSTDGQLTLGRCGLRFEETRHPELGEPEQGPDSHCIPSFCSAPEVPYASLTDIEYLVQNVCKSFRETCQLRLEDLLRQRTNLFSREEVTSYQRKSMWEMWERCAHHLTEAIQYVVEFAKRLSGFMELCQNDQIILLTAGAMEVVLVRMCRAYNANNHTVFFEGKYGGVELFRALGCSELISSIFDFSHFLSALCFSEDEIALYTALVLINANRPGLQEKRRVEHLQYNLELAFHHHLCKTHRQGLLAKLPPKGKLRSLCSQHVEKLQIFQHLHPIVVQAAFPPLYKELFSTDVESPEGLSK
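Drosophila Schneider cells stably carrying a metallothionein-driven Gal4 DBD–ROR gamma fusion and a UAS-Photinus luciferase reporter were exposed to compound for 1 hr, then induced with copper sulfate (700 uM final) for 20 hr at ambient temperature before luminescence reading.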
Active calls of the source: *; ? = inconclusive; / = not tested or not shown; [ ] = remark or other dose. Shown are actives, neighbours in structure and some others; about 18% of the full set was active somewhere. Unless noted, the call rests on the fitted dose curve; in most records, active means well fitted curve in the direction sought with a large enough effect; inconclusive means small, poorly fitted or top-dose-only effect, or another doubt; inactive means no such curve, though single readings can be large; an effect the other way counts as inactive or inconclusive. Unless noted, on the % scale 0 is the no-effect control and ±100 the full control effect.

SMILES	LDHA inh	DT40 TDP1 CPT	VP16 counter	DT40 TDP1 no CPT	IL-1B inflam inh	RORgamma inh
CCCn1c(CSc2nnc(C3CC3)n2C2CC2)nc2cc(S(=O)(=O)N(C)C)ccc21	2	/	/	/	/	/
COc1ccc(S(=O)(=O)Nc2cccc3ccc(O)cc23)cc1	3	6.5µM*	/	7.3µM*	34	/
CCCC(C)(C)NC(=O)CCc1ccc(OC)c(OC)c1	-3	/	/	/	/	/
O=C(CSc1ccc(Cl)cc1)Nc1cccc(NC(=O)c2ccco2)c1	-1	?	0%	-26%	-66*	40%
CCCC(=O)N1c2nc(CC)nn2C2(CCCCC2)[C@@H]2CCCC[C@@H]21	-9	/	/	/	/	/
CCNS(=O)(=O)c1ccc(OCCNS(C)(=O)=O)cc1	-5	-19%	-8%	?	-13	0%
CCOC(=O)C1=C(C)Nc2ccccc2N=C1N	-1	-2%	-17%	11%	4	0%
Cc1c(C(=O)NCc2ccc3c(c2)OCO3)sc2nc(-c3ccccc3)cn12	1	?	0%	15µM*	-17	-36%
O=C(NCC(F)(F)F)C1CCN(C(=O)c2ccc(Br)cc2)CC1	-3	/	/	/	/	/
CO[C@H]1[C@H](O[C@H]2O[C@@H](C)[C@@H](O[C@@H]3C[C@](C)(O)[C@H](OC(=O)CC(C)C)[C@H](C)O3)[C@@H](N(C)C)[C@@H]2O)[C@@H](CC=O)C[C@@H](C)[C@@H](O)/C=C\C=C/C[C@@H](C)OC(=O)C[C@H]1OC(C)=O	/	/	3%[17 µM]	/	/	-12%[2.98 µM]
NC(N)=N/N=C/c1cccc([N+](=O)[O-])c1	-3	/	/	/	/	/
Cc1nc(C)c(-c2csc(Nc3cccc(O)c3)n2)s1	-2	?	-14%	23µM*	?	5%
Cn1c(=O)c2nc(SCC(=O)c3ccc(Cl)cc3)n(C)c2n(C)c1=O	3	/	/	/	/	/
O=C(Nc1cccc(-c2nc3cc(Cl)ccc3o2)c1)c1ccccc1F	8	/	/	/	/	/
COc1cc(CC(=O)N2CCN(S(=O)(=O)c3ccc(C(C)C)cc3)CC2)cc(OC)c1OC	2	21µM*	/	21µM*	-11	/
COc1ccccc1Nc1c2c(nc3ccccc13)CCC2	4	18µM*	0%	16µM*	5	2%
CC(C)CCn1c(N2CCN(Cc3c(F)cccc3Cl)CC2)nc2c1c(=O)[nH]c(=O)n2C	-6	/	/	/	/	/
COc1cc(C)cc2oc(=O)c(CC(=O)Nc3nc(CC(=O)O)cs3)c(C)c12	8	/	/	/	/	/
Cc1ccc(C2CC(c3ccccc3C)n3nc(N)nc3N2)cc1 (stereo unspecified)	-2	-3%	5%	2%	26	32%
COc1ccc(OC(F)(F)F)cc1CC1(C)C(=O)Nc2ccc(S(=O)(=O)NC3CCCCC3)cc21 (stereo unspecified)	0	21µM*	/	?	-22	/
COc1cc(CN2CCCCCC2)cc(Br)c1O	-1	3%	-2%	5%	29	?
CCN1CCN(c2oc(/C=C/c3cccc(OC)c3)nc2C#N)CC1	0	/	/	/	/	/
COc1ccc(C2CCCN2C(=S)Nc2ccc(C)cc2Cl)cc1OC (stereo unspecified)	-3	?	0%	16µM*	-20	?
Cc1ccc(S(=O)(=O)N(C)c2cc(S(=O)(=O)N3CCOCC3)c(C)cc2C)cc1	-4	-24%	-7%	?	-4	12%
CCOc1ccc2nc3cc(N)ccc3c(N)c2c1	/	?	?	18µM*	/	-2%[10 µM]
Cc1cccc2cc(CN(Cc3ccco3)C(c3nnnn3CCc3ccccc3)C(C)C)c(=O)[nH]c12 (stereo unspecified)	-5	?	2%	15µM*	0	?
Cn1c(=O)c2c(-c3ccccc3)n(CCCO)cc2n(C)c1=O	-3	-11%	/	-22%	/	/
CNC(=S)NN(c1ccccc1)c1ccccc1	-4	-6%	?	-1%	-18	18µM*
COCCNC(=O)CN1CCC(NC(=O)c2ccco2)CC1	-4	-9%	?	4%	-10	13µM*

Bioassay records as filed in PubChem BioAssay.
